Results as given in PubChem BioAssay (Tox21).
Records with an inconclusive call do not appear. The source made the active and inactive calls. Unless noted, calls follow the shape of the dose curve; as a rule, active = well fitted curve in the direction sought with a large enough effect in the repeat runs; inconclusive = weak or mixed curves; inactive = no such curve, though single readings can be large; an effect the other way counts as inactive or inconclusive.

What was measured:
[1] = qHTS assay for small molecule agonists of the p53 signaling pathway (AID 651631; calls by dose curve; also: nearly all actives have a fitted effect of over 15% in size)
Outline: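 HCT-116 cells carrying a stable p53 response element–beta-lactamase reporter were plated, rested 5 h at 37 °C, then exposed to compound in DMSO for 16 h at 37 °C; reporter activity was read as FRET substrate fluorescence after 2 h at room temperature.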

[2] = qHTS assay for small molecules that induce genotoxicity in human embryonic kidney cells expressing luciferase-tagged ATAD5 (AID 651632); also: nearly all actives have a fitted effect of over 15% in size
Outline: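 Luminescent reporter readout, HEK293T ATAD5-luc line: 16 hr drug exposure (37C, 5% CO2) followed by Amplite, 30 min RT.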

[3] = qHTS assay for small molecule agonists of the p53 signaling pathway - cell viability (AID 651633; calls by dose curve; also: series mostly up to about 83 µM; nearly all actives have a fitted effect of over 30% in size)
Outline: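 Viability counter-read: CellTiter-Glo luminescence (30 min, room temperature) in the same p53RE-bla plates. These plates had been exposed to compounds for 16 h at 37 C.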

[4] = qHTS assay for small molecules that induce genotoxicity in human embryonic kidney cells expressing luciferase-tagged ATAD5 - cell viability (AID 651634; calls by dose curve; also: nearly all actives have a fitted effect of over 25% in size)
Outline: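 Viability read: CellTiter-Fluor fluorescence, 30 min at 37C. Cells: HEK293T, luciferase-tagged ATAD5. Exposure: 15.5 hr, 37C, 5% CO2, compound or DMSO vehicle.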

[5] = qHTS assay for small molecule disruptors of the mitochondrial membrane potential - cell viability (AID 720634; calls by dose curve;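 also: human HepG2 liver cancer cells; series mostly up to about 83 µM; nearly all actives have a fitted effect of over 20% in size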)
Outline: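 HepG2, 1 hr compound, 37 C. ATP luminescence via CellTiter-Glo, 30 min RT, same well as m-MPI.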

[6] = qHTS assay for small molecule disruptors of the mitochondrial membrane potential (AID 720635)
Outline: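 Mitochondrial membrane potential tracked with Mito-MPS dye, red aggregates (ex 540/em 590 nm) against green monomers (ex 490/em 535 nm). Compound treatment 1 hr at 37C, dye 30 min in HepG2.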

[7] = qHTS assay to test for compound auto fluorescence at 590 nm (red) in HepG2 cells (AID 720674)
Outline: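 1 hr compound incubation on HepG2 cells, 37 C, 5% CO2; plate read ex 540 nm / em 590 nm; intensities reported as Rose Bengal sodium equivalents.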

[8] = qHTS assay to test for compound auto fluorescence at 535 nm (green) in HepG2 cells (AID 720675)
[9] = qHTS assay to test for compound auto fluorescence at 460 nm (blue) in HEK293 cells (AID 720678)
Outline: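 HEK293 cells (2,000 per well, medium with 10% dialyzed FBS) attached for 4-5 hr at 37C, then received compound and stood overnight at 37C, 5% CO2. Blue fluorescence was read at Ex/Em 405/460 nm and expressed relative to triamterene.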

[10] = qHTS assay to test for compound auto fluorescence at 590 nm (red) in HEK293 cells (AID 720679)
Outline: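 HEK293 cells (2,000/well, medium with 10% dialyzed FBS) attached for 4-5 hr at 37C, received 23 nL compound and were incubated overnight at 37C, 5% CO2. Red fluorescence was then read at 540/590nm Ex/Em, referenced to Rose Bengal sodium.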

[11] = qHTS assay to test for compound auto fluorescence at 535 nm (green) in HEK293 cells (AID 720680)
[12] = qHTS assay to test for compound auto fluorescence at 460 nm (blue) in HEK293 cell free culture (AID 720681)
Outline: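 Blue fluorescence (Ex 405/Em 460 nm, triamterene-equivalent) was read immediately after pin transfer of compound or DMSO into medium (DMEM, 10% FBS) without cells.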

[13] = qHTS assay to test for compound auto fluorescence at 535 nm (green) in HEK293 cell free culture (AID 720682)
Outline: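 Read-out: 485/535 nm fluorescence intensity, calibrated against fluorescein. Medium only (DMEM + 10% FBS, no cells); test compound or DMSO vehicle added by pintool before plate reading.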

[14] = qHTS assay to test for compound auto fluorescence at 590 nm (red) in HEK293 cell free culture (AID 720683)
Outline: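 Red-channel autofluorescence of compounds in culture medium (DMEM, 10% FBS), no cells, measured at 540/590 nm. Rose Bengal sodium is the reference fluorophore for equivalence.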

[15] = qHTS assay to test for compound auto fluorescence at 590 nm (red) in HepG2 cell free culture (AID 720684)
Outline: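 Plate contents were MEM with 10% FBS plus test compound or DMSO, no cells. Fluorescence was recorded with 540 nm excitation and 590 nm emission.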

[16] = qHTS assay to test for compound auto fluorescence at 460 nm (blue) in HepG2 cell free culture (AID 720685)
Outline: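 Compound (23 nL) or DMSO pinned into cell-free MEM with 10% FBS; blue fluorescence read at 405/460 nm excitation/emission, expressed as auto-fluorescence equivalency to triamterene.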

[17] = qHTS assay to test for compound auto fluorescence at 535 nm (green) in HepG2 cell free culture (AID 720686)
[18] = qHTS assay to test for compound auto fluorescence at 460 nm (blue) in HepG2 cells (AID 720687)
Outline: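 Blue-channel autofluorescence (Ex/Em 405/460 nm, triamterene-equivalent) was measured after 1 hr compound exposure at 37 C, 5% CO2. Cells were HepG2, plated overnight at 37 C in MEM plus 10% FBS.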

[19] = target: Glucocorticoid receptor (Homo sapiens) (UniProt P04150); experiment: qHTS assay to identify small molecule agonists of the glucocorticoid receptor (GR) signaling pathway (AID 720691; active = well fitted activation curve with a large enough effect in the signal ratio in the repeat runs, not every such curve was filed as active; the % refers to the signal ratio)
Chain of Glucocorticoid receptor (Homo sapiens) (P04150 whole entry, looked up): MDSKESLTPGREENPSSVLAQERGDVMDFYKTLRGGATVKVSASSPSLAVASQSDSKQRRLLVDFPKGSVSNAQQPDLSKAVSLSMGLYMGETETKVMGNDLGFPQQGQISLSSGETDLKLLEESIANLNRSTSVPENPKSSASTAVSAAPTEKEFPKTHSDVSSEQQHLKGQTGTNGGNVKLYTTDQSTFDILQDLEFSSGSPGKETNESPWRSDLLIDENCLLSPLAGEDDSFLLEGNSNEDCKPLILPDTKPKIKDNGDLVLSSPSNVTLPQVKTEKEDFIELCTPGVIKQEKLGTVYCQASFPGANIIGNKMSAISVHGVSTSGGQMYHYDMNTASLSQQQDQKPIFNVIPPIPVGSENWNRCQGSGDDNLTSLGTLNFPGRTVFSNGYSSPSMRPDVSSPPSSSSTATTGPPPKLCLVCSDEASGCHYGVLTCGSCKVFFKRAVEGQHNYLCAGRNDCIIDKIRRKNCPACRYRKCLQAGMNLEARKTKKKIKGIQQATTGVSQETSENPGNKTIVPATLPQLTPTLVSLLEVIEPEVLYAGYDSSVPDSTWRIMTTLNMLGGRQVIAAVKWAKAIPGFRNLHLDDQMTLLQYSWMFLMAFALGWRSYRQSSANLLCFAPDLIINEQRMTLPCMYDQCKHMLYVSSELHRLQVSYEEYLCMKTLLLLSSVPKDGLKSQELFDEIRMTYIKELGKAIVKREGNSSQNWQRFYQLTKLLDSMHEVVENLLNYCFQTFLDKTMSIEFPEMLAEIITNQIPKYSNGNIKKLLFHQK
Outline: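 qHTS in GR-bla HeLa cells: 4 h settling at 37 C/5% CO2, 18 h compound incubation at 37 C, 2 h LiveBLAzer B/G FRET substrate at room temperature, fluorescence intensity measured.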

[20] = target: Glucocorticoid receptor (Homo sapiens) (UniProt P04150); experiment: qHTS assay to identify small molecule antagonists of the glucocorticoid receptor (GR) signaling pathway (AID 720692; active = well fitted inhibition curve with a large enough effect in the signal ratio in the repeat runs, not every such curve was filed as active; the % refers to the signal ratio)
Outline: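 Inhibition of glucocorticoid signalling is measured in HeLa cells with a GRE-controlled beta-lactamase reporter; cells are co-treated with compound and 5 nM dexamethasone (final) for 18 h before FRET substrate readout.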
% is scaled to controls: 0 for no effect and ±100 for the full control effect.

CC1CCC(C(C)(C)S)C(=O)C1 (stereo not drawn)
inactive: outcome [1] | outcome [2] | outcome [3] | Potency [4] | outcome [5] | Potency [6] | outcome [7] | outcome [8] | outcome [9] | outcome [10] | outcome [11] | outcome [12] | outcome [13] | outcome [14] | outcome [15] | outcome [16] | outcome [17] | outcome [18]

CCCCCCCCCCCCC
inactive: outcome [1] | outcome [2] | outcome [3] | Potency [4] | outcome [5] | Potency [6] | outcome [7] | outcome [8] | outcome [9] | outcome [10] | outcome [11] | outcome [12] | outcome [13] | outcome [14] | outcome [15] | outcome [16] | outcome [17] | outcome [18] | Potency [19] | outcome [20]

CCCCCC1CCCC(=O)O1 (stereo not drawn)
inactive: outcome [1] | outcome [2] | outcome [3] | Potency [4] | outcome [5] | Potency [6] | outcome [7] | outcome [8] | outcome [9] | outcome [10] | outcome [11] | outcome [12] | outcome [13] | outcome [14] | outcome [15] | outcome [16] | outcome [17] | outcome [18] | Potency [19] | outcome [20]

Nc1ccc(S(=O)(=O)Nc2ccccn2)cc1
inactive: outcome [1] | outcome [2] | outcome [3] | Potency [4] | outcome [5] | Potency [6] | fluorescence, relative to Rose Bengal [7] 0.667% [at 18.6 µM] | fluorescence, % of fluorescein control [8] -0.201% [at 18.6 µM] | fluorescence, % of triamterene [9] -0.296% [at 18.6 µM] | fluorescence, % of fluorescent control [10] 0.278% [at 18.6 µM] | fluorescence, % of fluorescein [11] 0.0233% [at 18.6 µM] | fluorescence, % of fluorescent control [12] -0.0806% [at 18.6 µM] | activity change [13] 0.0547% [at 18.6 µM] | fluorescence, % of fluorescent control [14] 0.101% [at 18.6 µM] | fluorescence, % of Rose Bengal [15] 0.012% [at 18.6 µM] | fluorescence, % of fluorescent control [16] -0.12% [at 18.6 µM] | fluorescence, % of fluorescein control [17] -0.0379% [at 18.6 µM] | fluorescence, % of fluorescent control [18] 0.149% [at 18.6 µM] | Potency [19] | outcome [20]

COc1cc2c3cc1Oc1cc(ccc1O)C[C@@H]1c4c(cc(OC)c(O)c4Oc4ccc(cc4)C[C@@H]3N(C)CC2)CC[N+]1(C)C
inactive: outcome [1] | outcome [2] | outcome [3] | Potency [4] | outcome [5] | Potency [6] | outcome [7] | outcome [8] | outcome [9] | outcome [10] | outcome [11] | outcome [12] | outcome [13] | outcome [14] | outcome [15] | outcome [16] | outcome [17] | outcome [18]

CC(=O)c1ccc2c(c1)CCCC2
inactive: outcome [1] | outcome [2] | outcome [3] | Potency [4] | outcome [5] | Potency [6] | outcome [7] | outcome [8] | outcome [9] | outcome [10] | outcome [11] | outcome [12] | outcome [13] | outcome [14] | outcome [15] | outcome [16] | outcome [17] | outcome [18] | Potency [19] | outcome [20]

O=C(CN1CCN(Cc2ccc3c(c2)OCO3)CC1)N1c2ccccc2Sc2ccccc21
inactive: outcome [1] | outcome [2] | outcome [3] | Potency [4] | outcome [5] | Potency [6] | outcome [7] | outcome [8] | outcome [9] | outcome [10] | outcome [11] | outcome [12] | outcome [13] | outcome [14] | outcome [15] | outcome [16] | outcome [17] | outcome [18]

C=C[Si](C)(C)O[Si](C)(C)C=C
inactive: outcome [1] | outcome [2] | outcome [3] | Potency [4] | outcome [5] | Potency [6] | outcome [7] | outcome [8] | outcome [9] | outcome [10] | outcome [11] | outcome [12] | outcome [13] | outcome [14] | outcome [15] | outcome [17] | outcome [18] | outcome [20]

Nc1cc(C(=O)O)ccc1Cl
inactive: outcome [1] | outcome [2] | outcome [3] | Potency [4] | outcome [5] | Potency [6] | outcome [7] | outcome [8] | outcome [9] | outcome [10] | outcome [11] | outcome [12] | outcome [13] | outcome [14] | outcome [15] | outcome [17] | outcome [18]

CC1(N)CCC(C(C)(C)N)CC1 (stereo not drawn)
inactive: outcome [1] | outcome [2] | outcome [3] | Potency [4] | outcome [5] | Potency [6] | outcome [7] | outcome [8] | outcome [9] | outcome [10] | outcome [11] | outcome [12] | outcome [13] | outcome [14] | outcome [15] | outcome [16] | outcome [18] | Potency [19] | outcome [20]

CC(=O)OCCCc1ccccc1
inactive: outcome [1] | outcome [2] | outcome [3] | Potency [4] | outcome [5] | Potency [6] | outcome [7] | outcome [8] | outcome [9] | outcome [10] | outcome [11] | outcome [12] | outcome [13] | outcome [14] | outcome [15] | outcome [17] | outcome [18]

CCCCCCCCCCCCCCCC(=O)NCCO
inactive: outcome [1] | outcome [2] | outcome [3] | Potency [4] | outcome [5] | Potency [6] | outcome [7] | outcome [8] | outcome [9] | outcome [10] | outcome [11] | outcome [12] | outcome [14] | outcome [15] | outcome [16] | outcome [18]

O=C(Nc1cccc(C2=NCCN2)c1)Nc1cccc(C2=NCCN2)c1
inactive: outcome [1] | outcome [2] | outcome [3] | Potency [4] | outcome [5] | Potency [6] | outcome [7] | outcome [8] | outcome [9] | outcome [10] | outcome [11] | outcome [12] | outcome [13] | outcome [14] | outcome [15] | outcome [16] | outcome [17] | Potency [19]

FC(F)(F)/C(=N\OCC1OCCO1)c1ccc(Cl)cc1
inactive: outcome [1] | outcome [2] | outcome [3] | Potency [4] | outcome [5] | Potency [6] | outcome [7] | outcome [8] | outcome [9] | outcome [10] | outcome [11] | outcome [12] | outcome [13] | outcome [14] | outcome [15] | outcome [17] | outcome [18] | Potency [19] | outcome [20]
